Reference: PubChem BioAssay (NCATS)
Records with an inconclusive call do not appear. Active and inactive are the calls of the source. Calls come from the whole dose curve; as a rule, active = well fitted curve in the direction sought with a large enough effect; inconclusive = small, poorly fitted or top-dose-only effect, or another doubt; inactive = no such curve, though single readings can be large; an effect the other way counts as inactive or inconclusive.

Key:
[1] = qHTS of pediatric cancer cell lines to identify multiple opportunities for drug repurposing: Primary screen for DAOY cells (AID 1347090); note: nearly all actives have a fitted effect of over 55% in size
Method in brief: (§1)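 Cell viability, CellTiter-Glo luminescence; 500-1,000 cells/well, 8- or 11-point titration, 48 h compound exposure at 37 degrees C, 5% CO2. Controls: DMSO neutral, bortezomib 2.3 µM final as positive.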

[2] = qHTS of pediatric cancer cell lines to identify multiple opportunities for drug repurposing: Primary screen for SJ-GBM2 cells (AID 1347091)
Method in brief: as §1

[3] = qHTS of pediatric cancer cell lines to identify multiple opportunities for drug repurposing: Primary screen for A673 cells (AID 1347092); note: nearly all actives have a fitted effect of over 45% in size
Method in brief: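 Cell viability of A673 measured by CellTiter-Glo ATP luminescence after 48 hours compound exposure. Dilution series spanned 0.78 nM to 46 µM (MIPE, 11-point) or 0.59 nM to 46 µM (NPC, 8-point); bortezomib 2.3 uM positive control.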

[4] = qHTS of pediatric cancer cell lines to identify multiple opportunities for drug repurposing: Primary screen for SK-N-MC cells (AID 1347093)
Method in brief: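 Metabolically active cells were quantified by ATP-dependent luminescence (CellTiter-Glo, 15 min at room temperature) following 48 h treatment. Cells had been plated at 500-1,000 per well and settled for 5 h beforehand.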

[5] = qHTS of pediatric cancer cell lines to identify multiple opportunities for drug repurposing: Primary screen for BT-37 cells (AID 1347094)
Method in brief: (§2)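 ATP-based luminescence (CellTiter-Glo) quantifies viability after a 48-hour exposure. Compounds are dosed across 8 or 11 final concentrations; DMSO and 2.3 µM bortezomib serve as controls.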

[6] = qHTS of pediatric cancer cell lines to identify multiple opportunities for drug repurposing: Primary screen for NB-EBc1 cells (AID 1347095)
Method in brief: as §2

[7] = qHTS of pediatric cancer cell lines to identify multiple opportunities for drug repurposing: Primary screen for U-2 OS cells (AID 1347096); note: nearly all actives have a fitted effect of over 50% in size
Method in brief: (§3)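 Cells (500-1,000/well) rested 5 h, then received compounds for 48 h; metabolically active cells were measured by CellTiter-Glo luminescence. Final concentrations spanned up to 46 µM (MIPE, 11-point) or 0.59 nM-46 µM (NPC, 8-point) in primary screens, 11-point in follow-ups.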

[8] = qHTS of pediatric cancer cell lines to identify multiple opportunities for drug repurposing: Primary screen for SK-N-SH cells (AID 1347098); note: nearly all actives have a fitted effect of over 65% in size
Method in brief: as §3

[9] = qHTS of pediatric cancer cell lines to identify multiple opportunities for drug repurposing: Primary screen for NB1643 cells (AID 1347099); note: nearly all actives have a fitted effect of over 50% in size
Method in brief: as §2

[10] = qHTS of pediatric cancer cell lines to identify multiple opportunities for drug repurposing: Primary screen for LAN-5 cells (AID 1347100)
Method in brief: as §3

[11] = qHTS of pediatric cancer cell lines to identify multiple opportunities for drug repurposing: Primary screen for BT-12 cells (AID 1347101); note: nearly all actives have a fitted effect of over 25% in size
Method in brief: as §3

[12] = qHTS of pediatric cancer cell lines to identify multiple opportunities for drug repurposing: Primary screen for Rh18 cells (AID 1347102); note: nearly all actives have a fitted effect of over 65% in size
Method in brief: as §3

[13] = qHTS of pediatric cancer cell lines to identify multiple opportunities for drug repurposing: Primary screen for OHS-50 cells (AID 1347103); note: nearly all actives have a fitted effect of over 40% in size
Method in brief: as §3

[14] = qHTS of pediatric cancer cell lines to identify multiple opportunities for drug repurposing: Primary screen for RD cells (AID 1347104); note: nearly all actives have a fitted effect of over 55% in size
Method in brief: as §2

[15] = qHTS of pediatric cancer cell lines to identify multiple opportunities for drug repurposing: Primary screen for MG 63 (6-TG R) cells (AID 1347105); note: nearly all actives have a fitted effect of over 50% in size
Method in brief: as §2

[16] = qHTS of pediatric cancer cell lines to identify multiple opportunities for drug repurposing: Primary screen for Saos-2 cells (AID 1347097); note: nearly all actives have a fitted effect of over 40% in size
Method in brief: as §2

[17] = qHTS of pediatric cancer cell lines to identify multiple opportunities for drug repurposing: Primary screen for control Hh wild type fibroblast cells (AID 1347106); note: nearly all actives have a fitted effect of over 55% in size
Method in brief: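 Cells (500-1,000/well) in growth media were settled 5 h at 37 degrees C, then given compounds for 48 h. Viability was read as CellTiter-Glo luminescence. Primary runs used MIPE at 11 points (0.78 nM-46 µM) and NPC at 8 points (0.59 nM-46 µM); follow-ups used 11 points.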

[18] = qHTS of pediatric cancer cell lines to identify multiple opportunities for drug repurposing: Primary screen for TC32 cells (AID 1347089); note: nearly all actives have a fitted effect of over 60% in size
Method in brief: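 Luminescent ATP read-out (CellTiter-Glo) of metabolically active TC32 cells after 48 h exposure. Concentration-response curves came from 11-point (MIPE, 0.78 nM–46 µM) or 8-point (NPC, 0.59 nM–46 µM) primary titrations; follow-up used 11 points.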
Potency is the fitted concentration of half-maximal effect.

| SMILES | Potency [1] | Potency [2] | Potency [3] | Potency [4] | Potency [5] | Potency [6] | Potency [7] | Potency [8] | Potency [9] | Potency [10] | Potency [11] | Potency [12] | Potency [13] | Potency [14] | Potency [15] | Potency [16] | Potency [17] | Potency [18] |
| --- | --- | --- | --- | --- | --- | --- | --- | --- | --- | --- | --- | --- | --- | --- | --- | --- | --- | --- |
| c1cc(-c2cnn3cc(-c4ccc(OCCN5CCCCC5)cc4)cnc23)ccn1 | 18.7 µM (active) | 16.6 µM (active) | 4.69 µM (active) | 9.35 µM (active) | 17.2 µM (active) | 23.5 µM (active) | inactive | 21.5 µM (active) | 3.72 µM (active) | 9.35 µM (active) | 24.3 µM (active) | 20.9 µM (active) | 9.68 µM (active) | 18.7 µM (active) | 18.7 µM (active) |  |  |  |
| CC(=O)OCC(=O)[C@@]1(O)[C@H](C)C[C@H]2[C@@H]3C=C(C)C4=Cc5c(cnn5-c5ccccc5)C[C@]4(C)[C@@H]3[C@@H](O)C[C@@]21C | 11.8 µM (active) | 5.26 µM (active) | 2.96 µM (active) | 1.18 µM (active) | 19.3 µM (active) | 3.72 µM (active) | 18.7 µM (active) | inactive | 13.2 µM (active) |  | 21.7 µM (active) | 13.2 µM (active) | 19.3 µM (active) | 16.6 µM (active) | 18.7 µM (active) | 18.7 µM (active) | inactive |  |
| CC(C)c1cc(-c2n[nH]c(=O)n2-c2ccc3c(ccn3C)c2)c(O)cc1O |  |  | 0.118 µM (active) | 0.0526 µM (active) | 0.122 µM (active) | 0.0935 µM (active) |  | 0.242 µM (active) | 0.0662 µM (active) |  |  | 0.0833 µM (active) |  | 0.059 µM (active) |  | 0.118 µM (active) |  | 0.131 µM (active) |
| CCCCCN(CCC12CC3CC(CC(C3)C1)C2)C(=O)NCCCc1ccncc1 |  | 18.7 µM (active) |  | 16.6 µM (active) | 24.3 µM (active) | 20.9 µM (active) | inactive | inactive |  |  |  |  | 19.3 µM (active) |  |  |  | inactive | inactive |
| CN1CCC(CNc2ccc3ncc(-c4cccc(OC(F)(F)F)c4)n3n2)CC1 |  |  | 14.8 µM (active) |  | 21.7 µM (active) | 18.7 µM (active) |  | 7.64 µM (active) | 18.7 µM (active) | 14.8 µM (active) | 27.3 µM (active) | 18.7 µM (active) | 4.85 µM (active) | 18.7 µM (active) | 23.5 µM (active) | 18.7 µM (active) | 18.7 µM (active) | inactive |
| CC(=O)Nc1sc2c(c1-c1nc3ccccc3s1)CNC2 |  |  |  |  | 15.3 µM (active) | 2.35 µM (active) | inactive | 1.21 µM (active) | 5.26 µM (active) | 10.5 µM (active) |  |  | 24.3 µM (active) |  | inactive |  | inactive | inactive |
| C[C@H]1C[C@@H]2[C@@H]([C@@H](O)C[C@@]3(C)[C@H]2CC[C@]3(O)C(=O)CO)[C@@]2(C)C=CC(=O)C=C12 |  |  |  |  | inactive | inactive | inactive | inactive | inactive |  | inactive | inactive | inactive | inactive | inactive | inactive |  | inactive |
| Cn1cncc1[C@@](N)(c1ccc(Cl)cc1)c1ccc2c(c1)c(-c1cccc(Cl)c1)cc(=O)n2C | 14.8 µM (active) | 20.9 µM (active) | 23.5 µM (active) | 1.66 µM (active) | 21.7 µM (active) | 11.8 µM (active) | 18.7 µM (active) | 8.57 µM (active) | 18.7 µM (active) | 5.9 µM (active) | 21.7 µM (active) | 16.6 µM (active) | 7.69 µM (active) | 16.6 µM (active) | 23.5 µM (active) | 18.7 µM (active) |  |  |
| COc1ccc(OC)c(-c2nnc3ccc(-c4ccc(OC)c(O[C@@H]5CCOC5)c4)nn23)c1 |  |  | 14.8 µM (active) | 18.7 µM (active) | 27.3 µM (active) | inactive |  | 30.4 µM (active) | 18.7 µM (active) |  | 9.68 µM (active) | 13.2 µM (active) | 17.2 µM (active) | 16.6 µM (active) |  | 29.6 µM (active) |  | inactive |
| CC(C)c1noc(N2CCC(COc3ccc(-c4ccc(S(C)(=O)=O)cc4)nc3)CC2)n1 |  | inactive |  | inactive |  | inactive | inactive | inactive | inactive | inactive |  | inactive | 4.32 µM (active) |  | inactive |  | inactive | inactive |
| O=C(Nc1ncc(-c2cc(C(F)F)nn2-c2c(Cl)cccc2Cl)s1)C1CC1 |  |  | 0.296 µM (active) |  | 0.863 µM (active) | 0.296 µM (active) | 1.87 µM (active) | 0.482 µM (active) | 3.32 µM (active) | 0.332 µM (active) | 0.968 µM (active) |  |  | 0.418 µM (active) |  | 0.209 µM (active) |  | 1.31 µM (active) |
| O=C(c1ccc(Nc2nccc(-c3cc4ccccc4s3)n2)cc1)N1CCC(N2CCCC2)CC1 | 23.5 µM (active) | 13.2 µM (active) | 7.43 µM (active) | 5.26 µM (active) | 24.3 µM (active) | 23.5 µM (active) | 23.5 µM (active) | 19.2 µM (active) | 11.8 µM (active) | 11.8 µM (active) | 27.3 µM (active) | 14.8 µM (active) | 7.69 µM (active) |  | 18.7 µM (active) | 16.6 µM (active) |  |  |
